DRD3 agonist = activates the human D3 dopamine receptor. P35462. D3R DiscoveRx beta-arrestin cells, luminescence, 90 min. max activation, %. 0.58% of 410,000 active. AID 652048; in the data active = max activation above about 30%
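Agonist-mode cell screen: cells plated at 1500/well and incubated overnight at 37 °C, then exposed to library compounds for 90 min at 37 °C. Detection reagent was added for 30–60 min at room temperature, and luminescence was read.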
D3 antag = blocks the human D3 dopamine receptor. max response, negative = inhibition, %. 2.5% of 360,000 active. D3R cells, DiscoveRx beta-arrestin luminescence, antagonist mode; active compounds read low. P35462; in the data active = max response below about -50%; inconclusive = no clear call, values can overlap the other calls
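Cells expressing the human receptor were seeded at 1500 cells/well, incubated overnight at 37 degrees C in 5% CO2, then exposed to library compounds with dopamine controls for 90 minutes at 37 degrees C before luminescent detection.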
LDHA block = LDHA (human) enzyme inhibition; 0.15% of 480,000 active; P00338; purified LDHA, NADH/diaphorase-resazurin fluorescence; active compounds read low; activity change, % (values are at about 110 or 230 µM); in the data active = activity change below about -30%; inconclusive = mostly about -25% to -30%
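Human LDH5 (2 nM) was incubated with 0.06 mM NADH and 0.2 mM pyruvate for 5 min at room temperature in Tris pH 7.4. Remaining NADH was coupled through diaphorase/resazurin, and resorufin fluorescence was read at 0 and 20 min.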
PI5P4K alpha inh = inhibitors of human PI5P4K alpha | P48426 | PI5P4Kalpha enzyme, ADP-Glo luminescence, 60 min; active compounds read low | max response, % | 1.2% of 330,000 active | AID 652105; active = max response of -50% or lower; inconclusive = between -30% and -50%; inactive = -30% or higher; note: value at the top dose of about 77 µM
Target sequence (P48426 whole entry, looked up): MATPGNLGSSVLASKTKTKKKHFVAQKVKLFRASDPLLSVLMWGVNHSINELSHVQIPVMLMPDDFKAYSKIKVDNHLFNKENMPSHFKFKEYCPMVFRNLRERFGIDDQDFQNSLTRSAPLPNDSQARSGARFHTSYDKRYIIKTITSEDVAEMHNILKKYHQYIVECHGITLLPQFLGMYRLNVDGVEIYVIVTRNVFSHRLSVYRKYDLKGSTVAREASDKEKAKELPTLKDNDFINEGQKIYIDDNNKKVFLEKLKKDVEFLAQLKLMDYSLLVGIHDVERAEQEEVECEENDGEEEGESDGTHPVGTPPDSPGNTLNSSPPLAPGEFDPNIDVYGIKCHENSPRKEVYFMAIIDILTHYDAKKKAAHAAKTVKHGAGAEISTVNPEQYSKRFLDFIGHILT
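Quantitative HTS of the MLSMR library against PI5P4Kalpha with substrate. ATP added last at 5 microM final; room temperature, 60 minutes. Remaining ATP depleted, ADP converted and read as luminescence.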
PI4K2A inh = blocks human PI4K2A kinase activity | purified PI4K2A, ADP-Glo luminescence, 1 h; active compounds read low | activity change, negative = inhibition, % at 76.9 µM | 0.13% of 420,000 active; in the data active = activity change below about -50%; inconclusive = mostly about -30% to -49%
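In this quantitative HTS, ADP production by PI4K2A was quantified luminescently after 1 h at ambient temperature; 100 microM adenosine served as plate-quality control.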
A number is an active result; 0 = inactive; ? = inconclusive; - = no result shown. Sampled rows, rich in hits. Any-hit rate of the full collection: about 3.3%.

SMILES	DRD3 agonist	D3 antag	LDHA block	PI5P4K alpha inh	PI4K2A inh
O=C(N/N=C/c1ccccn1)c1cc([N+](=O)[O-])cc([N+](=O)[O-])c1	0	-78	0	0	0
Cc1ccc(S(=O)(=O)N2CCN(C(=O)c3cc4ccccc4oc3=O)CC2)cc1C	-	-	0	-	-
CCC(NC(=O)Nc1ccc(O)cc1)(C(F)(F)F)C(F)(F)F	0	0	0	0	-51.8
CCN(CC)c1ccc(C(=O)O)cc1	0	0	0	0	0
O=S(=O)(Nc1cccc2cccnc12)c1cccc(F)c1	-	-	0	-	-
CCOc1ccccc1-c1nc(-c2ccc(NC(=O)Cc3ccc(OC)cc3)cc2)no1	0	0	0	0	0
Cc1cn2c(/C=N/O)c(C)nc2s1	-	-	0	-	-
COCc1ccc(C(=O)Nc2cccc(C)c2C)cc1	-	-	0	-	-
O=C(CN1CCCC1)N1c2ccccc2Sc2ccc(Cl)cc21	0	0	0	0	0
C#CCN1CC(N(C)CCOC(=O)CC2C=CCC2)CS1(=O)=O (stereo not given)	-	-	-	-	0
COc1cc(/C=C(/C#N)C(=O)c2c(Cl)cccc2Cl)cc(OC)c1O	-	-	0	-	-
O=C(O)c1cc(NC(=O)c2ccc([N+](=O)[O-])cc2)cc(NC(=O)c2ccc([N+](=O)[O-])cc2)c1	0	0	0	0	0
CCN(CC)S(=O)(=O)c1ccc2c(c1)C(=NO)c1cc(S(=O)(=O)N(CC)CC)ccc1-2	0	-79.7	0	0	0
COc1ccc(OC)c(-c2cc(C(=O)Nc3c(C)nn(Cc4ccccc4C)c3C)no2)c1	33.3	0	0	-	0
COc1nc(-c2ccc(Cl)cc2)ccc1-c1noc(-c2ccco2)n1	0	0	-36.9	-	0
CC(CN(C)Cc1ccccc1)OC(=O)c1ccc2c(c1)OCCO2 (stereo not given)	0	-77.1	0	0	0
Cc1cc(C)c2nc(-c3ccncc3)cc(C(=O)N3CCN(Cc4ccccc4Cl)CC3)c2c1	43	0	0	0	0
COc1ccc(N(C)S(=O)(=O)c2cccc(C(=O)NCC(c3ccco3)N3CCCC3)c2)cc1 (stereo not given)	0	-57	0	0	0
O=C(N/N=C(\c1ccccc1)c1ccccn1)c1ccccc1Cl	0	?	0	0	0
COC(=O)c1ccc2c(c1)C(=O)/C(=C/c1ccc(C)cc1)O2	0	0	0	0	0
CCCCN(C)Cc1c(C)[nH]c2ccccc2c1=O	0	0	0	0	0
COc1ccccc1OCC(=O)N1CCN(S(=O)(=O)c2ccc3c(c2)OCCO3)CC1	-	-	0	-	-
Cc1ccc2c(=O)cc(C(=O)NCCc3nc(-c4ccccc4)no3)oc2c1	-	-	0	-	-
CCOc1ccc(CCN2C(=S)N([C@@H](Cc3ccc(O)cc3)CN3CCC[C@@H]3CN3C(=S)NC[C@@H]3CC(C)C)C[C@@H]2Cc2ccc(O)cc2)cc1	0	-79.7	0	0	0
c1ccc(-c2nc3ccccc3[nH]2)cc1	0	-93.6	0	0	0
SMILES	DRD3 agonist	D3 antag	LDHA block	PI5P4K alpha inh	PI4K2A inh
COc1ccc(COC(=O)c2cc(S(=O)(=O)N3CCCCC3)ccc2N2CCOCC2)cc1F	-	-	0	-	-
Oc1ccc2ccccc2c1/C=C/c1ccc2c(Br)cc(Br)c(O)c2n1	0	-103.6	0	0	0
COc1cc(C(C)N)ccc1OCC(F)(F)F (stereo not given)	-	-	0	-	-
OCCC1CN(Cc2cc3ccccc3o2)CCN1Cc1ccc(F)cc1 (stereo not given)	0	?	0	0	0
O=C1CCCN1c1cc(Cl)cc(Cl)c1	0	-55	0	0	0
O=C1CC(c2ccccc2)CC(=O)C1Sc1ccc(Cl)cc1 (stereo not given)	0	-53	0	0	0
COc1cccc(CN(C)Cc2cc(=O)oc3cc(O)c(Cl)cc23)c1	0	0	0	-78	0
Cc1ccc(Nc2nnc(SC/C(O)=C(\C#N)c3nc4ccccc4[nH]3)s2)c(C)c1	0	0	0	-60.0	0
O=S(=O)(c1ccc2c(c1)C(=NO)c1cc(S(=O)(=O)N3CCCCC3)ccc1-2)N1CCCCC1	0	?	0	0	0
Cc1cc(C)c(NC(=O)c2sc3nc(C)cc(C)c3c2N)c(C)c1	0	-	0	-	0
CC1=CC(=O)C(Sc2ccc(C)cc2)=CC1=O	0	-91.7	0	-71.5	0
CN1CCc2c(sc3c2C(=O)NC(c2ccco2)N3)C1 (stereo not given)	0	0	0	-	0
COc1ccc(NS(=O)(=O)c2cccc(C(=O)NCC(c3ccc(OC)cc3)N3CCCC3)c2)cc1 (stereo not given)	0	?	0	0	0
CCOC(=O)CCC(NC(=O)CCCCC(=O)NC(CCC(=O)OCC)C(=O)OCC)C(=O)OCC (stereo not given)	0	0	0	0	0
OC(c1ccccc1)(c1ccccc1)C1CCN(CCCOc2ccc(OC(F)(F)F)cc2)CC1	-	-	-	-	0
CCCCCNC(=O)C(C#N)c1nc2ccccc2nc1OC(C)C (stereo not given)	-	-	0	-	-
O=C1/C(=C/c2ccccc2)CCc2ccc(Cl)nc21	0	-73	0	0	0
CC1CN(CCCSc2ccc(Cl)cc2)CC(C)O1 (stereo not given)	0	-71	0	0	0
O=C(/C=C/c1ccccc1Cl)NC1CCS(=O)(=O)C1 (stereo not given)	0	0	0	-69	0
COC(=O)N/N=C/c1cc(N=Nc2ccccc2)ccc1O	0	-63.5	0	0	0
CCOc1cc(C(=S)N2CCCC2)ccc1OC	0	?	0	0	0
COc1cccc(C(=O)NCCN2CCC(n3c(=O)[nH]c4ccccc43)CC2)c1	0	-78	0	0	0
COc1ccc(C2CC(c3ccc(Br)cc3)=NN2C(=O)CCC(=O)O)cc1OC (stereo not given)	0	0	0	0	0
CN(C)CCCNC(=O)C[C@H]1C[C@H](C(=O)N2CCOCC2)[C@@]2(C)c3[nH]c4cc(-c5ccco5)ccc4c3CCN2C1=O	0	0	0	0	0
O=C(Cn1sc2ccccc2c1=O)NC12CC3CC(CC(C3)C1)C2	0	0	0	-91	0
Cc1[nH]c2c(Cl)cccc2c(=O)c1CN1CCCCCC1	0	-90	0	0	0
CC(=O)Nc1ccc(-c2csc(Nc3ccc(O)c(C(=O)O)c3)n2)cc1	-	-	0	-	-
COc1ccc(C(=O)COC(=O)c2cccc(-n3cnnn3)c2)c(OC)c1	36.4	0	0	?	0
